Screens: PubChem, NMMLSC
BoNT A protease: BoNT A light chain protease inhibition. multiplex microsphere protease substrate cleavage, flow cytometry. inhibition, % at 10 µM. hit rate 0.17% among 360,000. AID 588499; note: plate controls were buffer without enzyme for full effect and enzyme alone for no effect
Anthrax LF inh2: inhibitors of Bacillus anthracis lethal factor protease; P15917; multiplex microsphere protease cleavage assay, LF; inhibition, % at 10 µM; hit rate 0.12% among 360,000; note: plate controls were buffer without enzyme for full effect and enzyme alone for no effect
Target sequence (P15917 whole entry, looked up): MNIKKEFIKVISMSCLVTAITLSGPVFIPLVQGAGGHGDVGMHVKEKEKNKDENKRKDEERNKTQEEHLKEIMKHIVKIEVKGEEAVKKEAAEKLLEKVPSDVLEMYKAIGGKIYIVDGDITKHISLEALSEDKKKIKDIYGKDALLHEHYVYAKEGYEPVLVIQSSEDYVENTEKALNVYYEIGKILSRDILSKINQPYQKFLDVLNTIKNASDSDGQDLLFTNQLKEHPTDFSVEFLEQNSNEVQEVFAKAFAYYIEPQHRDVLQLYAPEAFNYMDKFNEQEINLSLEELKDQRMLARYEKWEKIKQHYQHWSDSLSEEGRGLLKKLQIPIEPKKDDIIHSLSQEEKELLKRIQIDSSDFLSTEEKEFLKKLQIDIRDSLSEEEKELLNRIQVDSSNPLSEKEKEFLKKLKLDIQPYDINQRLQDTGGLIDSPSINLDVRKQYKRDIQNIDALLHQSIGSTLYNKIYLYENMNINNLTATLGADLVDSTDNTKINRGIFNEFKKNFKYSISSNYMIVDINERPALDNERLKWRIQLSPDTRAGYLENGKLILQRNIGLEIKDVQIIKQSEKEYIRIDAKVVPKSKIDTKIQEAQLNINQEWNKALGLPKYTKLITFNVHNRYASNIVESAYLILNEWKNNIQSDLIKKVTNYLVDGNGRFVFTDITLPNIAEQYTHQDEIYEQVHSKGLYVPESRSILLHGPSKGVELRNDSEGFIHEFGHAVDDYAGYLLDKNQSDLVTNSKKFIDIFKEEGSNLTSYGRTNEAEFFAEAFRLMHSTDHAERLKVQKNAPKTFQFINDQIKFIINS
BoNT-F LC inh: inhibitors of Botulinum neurotoxin F light chain protease | Multiplex microsphere protease cleavage assay, flow cytometry | inhibition, % at 10 µM | hit rate 0.22% among 360,000 | AID 588497; in the data active = inhibition above about 35%, passing the limit was not always enough; inconclusive = no clear call, values can overlap the other calls; note: plate controls were buffer without enzyme for full effect and enzyme alone for no effect
Bead autofluor: compound fluorescence in toxin protease inhibitor counterscreen; hit rate 3.1% among 360,000; compound autofluorescence counterscreen, microsphere flow cytometry; active compounds read high; AID 624483; fluorescence intensity (test concentration not listed); in the data active = fluorescence intensity above about 16000; inconclusive = no clear call, values can overlap the other calls
BoNTA LC inh 1: inhibitors of Botulinum neurotoxin A light chain protease; shares compounds with BoNT-F LC inh; multiplex microsphere protease assay, flow cytometry; inhibition, % at 10 µM; hit rate 3% among 720; in the data active = inhibition above about 32%
BoNT-F LC CP1: blocks botulinum neurotoxin F light chain protease | AID 602140 | 720 tested, under 10 active | multiplex microsphere protease cleavage assay, flow cytometry | shares compounds with BoNT-F LC inh | inhibition, % at 10 µM; call rule not given here
LF protease CP1: blocks anthrax lethal factor protease; shares compounds with BoNT-F LC inh; multiplex microsphere protease cleavage assay, LF; inhibition, % at 10 µM; 720 tested, under 10 active; call rule not given here
An asterisk follows results filed as active; ? = inconclusive; nt = no result given. Only some compounds are listed: those with a hit (about 3.5% of all), similar ones and a draw of the others. Cut-off read from the data, not from the text of the source, unless noted: active = inhibition above about 30%; inconclusive = no clear call, values can overlap the other calls; inactive = below that.

SMILES | BoNT A protease | Anthrax LF inh2 | BoNT-F LC inh | Bead autofluor | BoNTA LC inh 1 | BoNT-F LC CP1 | LF protease CP1
Cc1nc2ccc(NC(=O)COc3cccc(F)c3)cc2s1 | 5 | -3 | 38* | 4736 | 2 | -1 | 0
CCn1c2ccccc2c2cc(NC(=O)c3cccc(OC)c3)ccc21 | 4 | 3 | 0 | 22832* | nt | nt | nt
COc1ccc(CN2CCN(CC3CC3)CC2CCO)c(C)c1C (stereo not drawn) | -1 | 43* | -46 | 4181 | -1 | -3 | -1
O=C(O)C1C2C=CC(C2)C1C(=O)N1CCc2ccccc21 (stereo not drawn) | 4 | 6 | 39* | 3667 | -2 | -8 | -1
C=CCNc1nc(C)c(CNc2c(C)cc(C)cc2C)nc1C#N | -2 | 1 | -27 | 3870 | nt | nt | nt
COCCCn1c(SCCc2ccccc2)nc2cc(OC)c(OC)cc2c1=N | -1 | -7 | -1 | 4513 | nt | nt | nt
COC(=O)c1ccc(COc2ccc(-c3nn[nH]n3)cc2)cc1 | 49* | -28 | 47* | 4697 | 0 | 3 | -2
CCCCCCCCOc1ccc(C(=O)O)cc1 | 0 | -4 | -9 | 4213 | nt | nt | nt
COc1cc(OC)cc(C(=O)N[C@H](C(=O)OCC(=O)c2ccc3c(c2)NC(=O)CO3)C(C)C)c1 | 0 | 1 | -6 | 8766 | nt | nt | nt
Cc1ccc(C(=O)CC(=O)c2cc(Cl)ccc2O)cc1 | -1 | -5 | -1 | 10212 | nt | nt | nt
O=S(=O)(NCc1ccccn1)c1ccccc1 | 1 | -20 | -4 | 9058 | nt | nt | nt
Cc1c(NS(=O)(=O)c2cc(C(=O)OCC(=O)c3ccccc3F)ccc2Cl)c(=O)n(-c2ccccc2)n1C | 0 | -3 | -4 | 3779 | nt | nt | nt
CC1CCCC(NC(=O)c2cccc(S(=O)(=O)N3CCN(c4ccccc4)CC3)c2)C1C (stereo not drawn) | -2 | -4 | -7 | 5771 | nt | nt | nt
CCOc1cccc2c1OC(c1cc(OC)c(OC)c(OC)c1)N1N=C(c3ccc(C)o3)CC21 (stereo not drawn) | 5 | -3 | -31 | 5598 | nt | nt | nt
CCCC(C(=O)NC(C)(C)CC)N(CC1CCCO1)C(=O)CNS(=O)(=O)c1ccc(F)cc1 (stereo not drawn) | 1 | 30* | 2 | 2952 | 0 | -4 | 4
Cc1ccc(F)cc1NC(=O)COC(=O)C1CC2CCCC(C1)C2=O (stereo not drawn) | 0 | -5 | -3 | 3847 | nt | nt | nt
O=C(c1ccccc1)N1CCCC(C(=O)N2CCN(c3ccccc3)CC2)C1 (stereo not drawn) | -7 | 34* | ? | 3990 | 0 | -3 | -3
CC1CCCCN1S(=O)(=O)c1ccc(NC(=O)c2ccco2)cc1 (stereo not drawn) | ? | -1 | -3 | 20490* | nt | nt | nt
Cc1ccc(N(CC(O)COCc2ccco2)S(=O)(=O)c2ccc(C)cc2)cc1 (stereo not drawn) | -2 | 7 | 2 | 10506 | nt | nt | nt
Cc1cccc(C(=O)NC2=NCCS2)c1 | -1 | -4 | -4 | 4810 | nt | nt | nt
CC(C)C[C@@H](CNCC(=O)[C@H](C)NC(=O)c1[nH]cnc1C(=O)N[C@H](CN)CC(C)C)NC(=O)c1nc[nH]c1C(=O)N[C@@H](C)C(=O)O | 0 | 3 | -9 | 3743 | nt | nt | nt
Cc1cnc(NC(=O)c2ccc(-c3nc4ccccc4s3)o2)s1 | 34* | 25 | 0 | 3621 | 4 | -12 | 2
CCCNC(=O)C(Sc1ccccc1)c1ccccc1 (stereo not drawn) | 0 | -1 | 1 | 8592 | nt | nt | nt
COc1ccc(CC/C(=N\O)C2(O)CCCCC2)cc1 | -2 | -3 | -7 | 24221* | nt | nt | nt
COc1ccccc1NC(=O)Cc1nnc(SCC(=O)c2ccccc2)n1C | -2 | -1 | -10 | 3485 | nt | nt | nt
SMILES | BoNT A protease | Anthrax LF inh2 | BoNT-F LC inh | Bead autofluor | BoNTA LC inh 1 | BoNT-F LC CP1 | LF protease CP1
O=C(c1ccc(Cl)cc1)N1CCN(CCc2ccccn2)CC1 | 2 | 0 | 14 | 3628 | nt | nt | nt
C#CCNCCS(=O)(=O)N(Cc1ccc(Br)cc1)[C@@H](C)C(=O)O | 0 | -2 | 0 | 2987 | nt | nt | nt
CCc1ccc(-c2cc(C(F)(F)F)n3nc(C(=O)Nc4c(C)nn(Cc5ccccc5C)c4C)cc3n2)s1 | 29 | 30* | 19 | 19939* | 3 | -4 | 4
CCN1C(c2ccccc2)=C(c2ccccc2)S/C1=C/C=C1\SC(=S)N(C)C1=O | 141* | 41* | -37 | 2608 | nt | nt | nt
COc1cc(CNCCNC(=O)c2nonc2N)ccc1OCc1ccc(Cl)nc1 | 0 | -2 | -9 | 2271 | nt | nt | nt
CC(C)NC(=S)N1CCN(Cc2ccc3c(c2)OCO3)CC1 | -1 | -5 | -7 | 4330 | nt | nt | nt
C=CCn1c(NCc2ccccc2)nc2ccccc21 | 1 | -7 | 3 | 6295 | nt | nt | nt
COc1ccc(OC)c(NC(=O)CN2C(=O)NC(C)(c3ccc4c(c3)OCCO4)C2=O)c1 (stereo not drawn) | -1 | -3 | -10 | 3734 | nt | nt | nt
CN(C)c1ncc(C(=O)O)cn1 | -1 | -1 | -3 | 16816* | nt | nt | nt
F[B-](F)(F)COCc1ccccc1Br | 0 | -2 | -6 | 3849 | nt | nt | nt
